Source: PubChem BioAssay
The list is not random: actives were taken first. Their share in the collection is about 1.6%.
KCNQ2 enhance: potentiators of rat KCNQ2 potassium channel; O88943; B-score at 10 µM; AID 2239; CHO-K1 KCNQ2, FluxOR thallium flux fluorescence; active compounds read high; hit rate 0.54% among 310,000;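 active = fluorescence ratio B-score at least 3 SD of library B-scores, with initial fluorescence B-score within 3 of them, cut at about 5.3 in these data; same plate scores as AID 2156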;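 also: B-score of peak minus minimum over baseline fluorescence ratio after K+ and Tl+ stimulus; positive B-score means potentiation of KCNQ2 with more thallium influx and brighter signal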
Target sequence (O88943 whole entry, looked up): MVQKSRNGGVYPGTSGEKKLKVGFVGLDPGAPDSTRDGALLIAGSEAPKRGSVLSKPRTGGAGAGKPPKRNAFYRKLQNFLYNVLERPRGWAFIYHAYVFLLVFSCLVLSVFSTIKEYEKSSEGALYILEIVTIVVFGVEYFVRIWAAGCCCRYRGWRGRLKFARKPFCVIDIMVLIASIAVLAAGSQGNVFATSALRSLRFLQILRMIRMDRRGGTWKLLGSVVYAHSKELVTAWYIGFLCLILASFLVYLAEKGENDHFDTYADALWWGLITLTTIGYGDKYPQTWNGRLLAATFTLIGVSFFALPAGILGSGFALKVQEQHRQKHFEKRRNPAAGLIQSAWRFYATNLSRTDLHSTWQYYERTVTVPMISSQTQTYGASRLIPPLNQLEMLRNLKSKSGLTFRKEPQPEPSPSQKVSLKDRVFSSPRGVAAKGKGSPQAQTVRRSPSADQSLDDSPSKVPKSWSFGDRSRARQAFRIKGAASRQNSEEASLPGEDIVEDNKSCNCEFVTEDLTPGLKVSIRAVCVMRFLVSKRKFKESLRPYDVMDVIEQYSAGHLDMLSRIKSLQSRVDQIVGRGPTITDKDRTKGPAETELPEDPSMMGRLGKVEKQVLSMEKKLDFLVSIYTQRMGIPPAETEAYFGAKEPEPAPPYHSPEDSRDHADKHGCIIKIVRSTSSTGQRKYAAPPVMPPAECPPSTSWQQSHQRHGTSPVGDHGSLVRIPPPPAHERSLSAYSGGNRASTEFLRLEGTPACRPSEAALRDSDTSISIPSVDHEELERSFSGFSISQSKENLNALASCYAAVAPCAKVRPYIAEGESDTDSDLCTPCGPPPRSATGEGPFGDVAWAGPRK
KCNQ2 inh: blocks the rat KCNQ2 potassium channel. hit rate 1.1% among 310,000. CHO-K1 KCNQ2, FluxOR thallium flux, 20 min; active compounds read low. B-score at 10 µM. O88943;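 active = fluorescence ratio B-score at most minus 3 library SDs, with starting brightness B-score within 2 library SDs, cut at about -5.5 in these data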
KCNQ2 block conf: rat KCNQ2 channel inhibition, confirmatory screen; shares compounds with KCNQ2 inh; KCNQ2-expressing cells, thallium flux; active compounds read low; activity change, negative = inhibition, % at 10 µM; hit rate 57% among 1,000;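 also: 0% = vehicle wells and values are ratio percent relative to vehicle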
KCNQ1 spec: selectivity of KCNQ2 inhibitors against human KCNQ1; shares compounds with KCNQ2 inh; KCNQ1-expressing cells, FluxOR thallium flux fluorescence; active compounds read low; activity change, negative = inhibition, % at 10 µM; hit rate 15% among 1,000;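 active = activity change at least 3 SD of negative controls below their mean in both duplicate wells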;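 also: CHO cells stably transfected with KCNQ1 and depolarized by potassium stimulus; peak minus minimum fluorescence over baseline after thallium addition; 0% = vehicle negative control and -100% = blank without thallium stimulus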
CHO parental ctr: activity in parental CHO cells lacking KCNQ2; shares compounds with KCNQ2 inh; activity change, % at 10 µM; hit rate 14% among 1,000; thallium flux counter-screen; active compounds read low; AID 493029;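 also: 0% = vehicle negative controls with stimulus buffer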
KCNQ2 inh confirm: rat KCNQ2 inhibition confirmed by electrophysiology; KCNQ2-expressing cells, automated patch clamp current; AID 588531; hit rate 49% among 550; calls only at 10 µM; shares compounds with KCNQ2 inh
Active calls of the source: *. Unless noted, no rule for the calls is given here.

`CCN(CCCn1c(SCC#N)nc2ccccc2c1=O)c1ccccc1` gave KCNQ2 enhance -8.8, KCNQ2 inh -8.8*, KCNQ2 block conf inactive, KCNQ1 spec inactive and CHO parental ctr inactive.
`CSCc1ccc(C(=O)NC(C)c2cnn(-c3ccccn3)c2C)o1` (centres undefined) gave KCNQ2 inh inactive.
For Clc1ccccc1C(c1ccccc1)(c1ccccc1)n1ccnc1 the results were KCNQ2 enhance -7.6, KCNQ2 inh -7.6*, KCNQ2 block conf -36%*, KCNQ1 spec -30%*, CHO parental ctr -24%* and KCNQ2 inh confirm inactive.
For COc1ccc(C2CC(c3cccs3)=NN2C(=O)COC(=O)c2cncc(Br)c2)cc1OC (centres undefined) the results were KCNQ2 inh inactive.
Screening O=S(=O)(c1ccc(Cl)cc1)N1CCCC1c1nc(-c2ccc(Cl)cc2)no1 (centres undefined) returned KCNQ2 inh inactive.
Screening CN(C(=O)CSc1nnnn1-c1ccccc1)C1CCS(=O)(=O)C1 (centres undefined) returned KCNQ2 enhance 0.3 and KCNQ2 inh inactive.
`COc1ccc(NCc2ccsc2)cc1` gave KCNQ2 enhance 0.47 and KCNQ2 inh inactive.
Screening Cc1ccc(C)c(S(=O)(=O)N2CCCC2CNC(=O)C(=O)NCCN2CCOCC2)c1 (centres undefined) returned KCNQ2 inh inactive.
`O=C(c1ccc(S(=O)(=O)Nc2cccc(C(F)(F)F)c2)cc1)N1CCC1` gave KCNQ2 enhance 0.45 and KCNQ2 inh inactive.
`CCOC(=O)C1CCN(C(c2cc3ccc(C)c(C)c3[nH]c2=O)c2nnnn2C2CCCCC2)CC1` (centres undefined) gave KCNQ2 inh inactive.
For Cc1ccccc1OCC(O)CN(Cc1ccccc1O)C1CCCCC1 (centres undefined) the results were KCNQ2 enhance -7.4, KCNQ2 inh -7.4*, KCNQ2 block conf -28%*, KCNQ1 spec inactive, CHO parental ctr inactive and KCNQ2 inh confirm active.
`O=C(Nc1ccccc1N1CCCCC1)c1cc(S(=O)(=O)N2CCOCC2)ccc1Cl` gave KCNQ2 enhance -9, KCNQ2 inh -9*, KCNQ2 block conf -28%*, KCNQ1 spec inactive, CHO parental ctr inactive and KCNQ2 inh confirm active.
For CCNC(C(=O)c1c[nH]c2c(CC)cccc12)c1ccccc1 (centres undefined) the results were KCNQ2 inh inactive.
For C=CCc1ccccc1OCC(O)CN1C(=O)c2ccccc2C1=O (centres undefined) the results were KCNQ2 enhance -12, KCNQ2 inh -12*, KCNQ2 block conf inactive, KCNQ1 spec inactive and CHO parental ctr inactive.
`COc1cc(CNCCO)cc(Cl)c1OCc1ccc(Cl)cc1Cl` gave KCNQ2 enhance -9.8, KCNQ2 inh -9.8*, KCNQ2 block conf -41%*, KCNQ1 spec -31%*, CHO parental ctr -31%* and KCNQ2 inh confirm inactive.
CCN(CC)C(=O)c1ccc(CS(=O)(=O)Cc2ccccc2)cc1 was read as KCNQ2 inh inactive.
`COc1ccc(C)cc1NCc1cccc(OC)c1OC` gave KCNQ2 inh inactive.
CCN(c1ccc(OC)cc1)S(=O)(=O)c1ccc2c(c1)NC(=O)CS2 was read as KCNQ2 inh inactive.
Screening Cc1cc(NC(=O)CN(C)CCOc2ccccc2)ccc1Br returned KCNQ2 inh inactive.
For COc1cccc(C(C(=O)NC2CCCCC2)N(C(=O)CNC(=O)c2ccco2)c2cccnc2)c1 (centres undefined) the results were KCNQ2 inh inactive.
`Cc1csc2nc(CNC(=O)C3CCCCC3)cn12` gave KCNQ2 enhance -8.8, KCNQ2 inh -8.8*, KCNQ2 block conf inactive, KCNQ1 spec inactive and CHO parental ctr inactive.
Screening COCC(C)NC(C(=O)Nc1ccc(C)c(Cl)c1)c1ccccc1 (centres undefined) returned KCNQ2 enhance -6.8, KCNQ2 inh -6.8*, KCNQ2 block conf inactive, KCNQ1 spec inactive and CHO parental ctr inactive.
Cc1cccc(NS(=O)(=O)c2c(C)[nH]c(C)c2C(=O)N2CCCC2)c1 was read as KCNQ2 enhance 0.08 and KCNQ2 inh inactive.
Screening O=C(CCC1CCN(C(=O)c2ccco2)CC1)NCc1ccc(F)cc1 returned KCNQ2 inh inactive.
`CN1C(=O)c2ccc(NC(=O)c3ccc(Cl)cc3Cl)cc2C1=O` gave KCNQ2 enhance 0.4 and KCNQ2 inh inactive.
O=C1CC2(CCN(C(=O)C3CC(=O)N(c4ccc(F)cc4)C3)CC2)Oc2ccccc21 (centres undefined) was read as KCNQ2 enhance 0.87 and KCNQ2 inh inactive.
CCC(=O)N1CCN(c2ccccc2NC(=O)COc2cccc(C)c2)CC1 was read as KCNQ2 enhance -10, KCNQ2 inh -10*, KCNQ2 block conf -28%*, KCNQ1 spec inactive, CHO parental ctr inactive and KCNQ2 inh confirm active.
`CCN(CC)C(=O)C1CCCN(C(=O)c2oc3ccc(C)cc3c2C)C1` (centres undefined) gave KCNQ2 enhance -7, KCNQ2 inh -7*, KCNQ2 block conf inactive, KCNQ1 spec inactive and CHO parental ctr inactive.
COc1ccc(/C=N/NC(=O)c2cccnc2)cc1O was read as KCNQ2 enhance -7.2, KCNQ2 inh -7.2*, KCNQ2 block conf inactive, KCNQ1 spec inactive and CHO parental ctr inactive.
For COc1ccc(-n2nc(C(=O)NCC(=O)N3CCCC3)c3ccccc3c2=O)cc1Cl the results were KCNQ2 enhance 1.6 and KCNQ2 inh inactive.
